The full ranking holds about 33,000 sequences; the median of “e-score” is about -0.038, and the highest 2% start at about 0.33. Shown is part of a subset that was picked to be rich in the highest values.
What follows are sequences tested against T1, GST-Rok-C97-191 (Bacillus subtilis subsp. subtilis str. …, UniProt O34857 97-191) (assay: protein binding microarray; Rok is a gene silencer of Bacillus subtilis; high values mean tight binding). Details: protein: recombinant; tags: GST (pTH5325, pDEST15-Magic modified); dsDNA, one strand shown.
T1 sequence: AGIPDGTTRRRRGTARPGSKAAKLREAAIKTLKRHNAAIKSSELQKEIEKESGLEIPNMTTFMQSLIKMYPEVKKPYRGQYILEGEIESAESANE
Outline: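 Each has a 25-mer constant primer and a 35-mer variable part from a de Bruijn sequence of order 10, covering every non-palindromic 8-mer at least 32 times (palindromic 16). Preference for each 8-mer is given as a rank-based, unitless enrichment score (E-score). Its range runs from 0.5 (most favored) to −0.5 (most disfavored).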
ATATCTTA was tested, and the binding signal was 0.26 E-score.
With CTATAAAA the binding signal was 0.229 E-score.
Sequence CAAAGGAG has a binding signal of -0.156 E-score.
Sequence TAATTTAA has a binding signal of 0.396 E-score.
Sequence AATATATC has a binding signal of 0.424 E-score.
Sequence CTCGACGA has a binding signal of -0.162 E-score.
Work on AGAACGCC yielded a binding signal of 0.0453 E-score.
For GCACTTGA, the binding signal was -0.0251 E-score.
GTATATCA showed a binding signal of 0.216 E-score.
CGATAGTC was tested, and the binding signal was -0.0434 E-score.
ATAATATG showed a binding signal of 0.244 E-score.
With TAGCAGAA the binding signal was 0.073 E-score.
Sequence GTAAATTA has a binding signal of 0.378 E-score.
For CTATTAAA, the binding signal was 0.0376 E-score.
For AACTACCA, the binding signal was 0.433 E-score.
With ACACCTGC the binding signal was -0.197 E-score.
TGAAGTAA was tested, and the binding signal was 0.132 E-score.
With CTTTGTCC the binding signal was -0.101 E-score.
GTACTATA showed a binding signal of 0.436 E-score.
Sequence GAAACTAA has a binding signal of 0.313 E-score.
AAGAAAGA showed a binding signal of 0.0949 E-score.
CTACCCGC showed a binding signal of -0.0513 E-score.
With ACTAAATC the binding signal was 0.35 E-score.
With CACTATCA the binding signal was 0.175 E-score.
Work on TCGTTTAA yielded a binding signal of 0.00225 E-score.
CTGTAATA was tested, and the binding signal was 0.334 E-score.
CTTTAACA showed a binding signal of 0.072 E-score.
Sequence CGGAGTCC has a binding signal of -0.199 E-score.
For GCTATCTA, the binding signal was 0.333 E-score.
CACGTAGA showed a binding signal of -0.0653 E-score.
For TCCGCTCA, the binding signal was -0.118 E-score.
With TAACGTTA the binding signal was 0.339 E-score.
ATTTTTCG was tested, and the binding signal was 0.181 E-score.
ACTACATG showed a binding signal of 0.307 E-score.
Work on AATACTAC yielded a binding signal of 0.383 E-score.
AAATTATA was tested, and the binding signal was 0.389 E-score.
With ATCTACTA the binding signal was 0.456 E-score.
CCCATTAC was tested, and the binding signal was -0.0975 E-score.
Work on ATTTTCTA yielded a binding signal of 0.379 E-score.
GAGAACGA showed a binding signal of -0.104 E-score.
CTAACTCC gave a binding signal of -0.00723 E-score.
GCATCTGA was tested, and the binding signal was -0.0514 E-score.
With CAGTAAAA the binding signal was 0.188 E-score.
TGACTACA showed a binding signal of 0.031 E-score.
ACTTAAAG was tested, and the binding signal was -0.106 E-score.
CTCACATC was tested, and the binding signal was -0.132 E-score.
TACGCAGA gave a binding signal of -0.138 E-score.
Sequence TAGTGGGA has a binding signal of 0.119 E-score.
For TAGGTAGA, the binding signal was 0.386 E-score.
With GGAGTTGA the binding signal was -0.137 E-score.
Work on ACTAAGGA yielded a binding signal of 0.268 E-score.
ACATCGCG was tested, and the binding signal was 0.139 E-score.
Work on AAAACTCC yielded a binding signal of 0.137 E-score.
In the case of AAAATTTA, the binding signal is reported as 0.282 E-score.
With AAAATGTA the binding signal was 0.316 E-score.
With AACATATA the binding signal was 0.208 E-score.
Sequence GATAATAC has a binding signal of 0.21 E-score.
ACTTATAA gave a binding signal of 0.338 E-score.
In the case of AGTAAAAG, the binding signal is reported as 0.267 E-score.
For CATATCGA, the binding signal was 0.0885 E-score.
GAATAAGA was tested, and the binding signal was 0.0835 E-score.
AAAAGAGA was tested, and the binding signal was 0.147 E-score.
Sequence AACAATGA has a binding signal of 0.0026 E-score.
In the case of AAAATCTA, the binding signal is reported as 0.339 E-score.
In the case of CAAATCTA, the binding signal is reported as 0.354 E-score.
Work on CATGAATG yielded a binding signal of -0.00652 E-score.
For GGTATTTA, the binding signal was 0.342 E-score.
For AATCCGAA, the binding signal was 0.0539 E-score.
Work on ATAATTAC yielded a binding signal of 0.332 E-score.
CATTTATA showed a binding signal of 0.354 E-score.
In the case of CGCAAATA, the binding signal is reported as 0.178 E-score.
GTCCTAGA showed a binding signal of -0.199 E-score.
AGTTTCCG was tested, and the binding signal was 0.112 E-score.
Sequence CCTAATAC has a binding signal of 0.14 E-score.
For ACTAAAAT, the binding signal was 0.397 E-score.
GGCTAGAA was tested, and the binding signal was -0.162 E-score.
CGTATTTA gave a binding signal of 0.318 E-score.
For ATAGTATC, the binding signal was 0.278 E-score.
With GCTTTCAA the binding signal was -0.116 E-score.
With AATGATGA the binding signal was 0.00727 E-score.
For ACATATTG, the binding signal was 0.232 E-score.
With AACTACTT the binding signal was 0.392 E-score.
GTATATAA showed a binding signal of 0.285 E-score.
For CATTGGTA, the binding signal was 0.279 E-score.
Sequence TACTAGTA has a binding signal of 0.433 E-score.
For ATTTTACG, the binding signal was 0.268 E-score.
In the case of AACTAGCC, the binding signal is reported as 0.107 E-score.
ATTATAGC gave a binding signal of 0.189 E-score.
With GGTTCCGA the binding signal was 0.0637 E-score.
In the case of CTGTATAA, the binding signal is reported as 0.215 E-score.
GCCGCGCA showed a binding signal of -0.14 E-score.
In the case of GCCCACAA, the binding signal is reported as -0.0476 E-score.
GTCGGTTA was tested, and the binding signal was 0.00256 E-score.
With AATAATAA the binding signal was 0.371 E-score.
In the case of GCTAGTTA, the binding signal is reported as 0.284 E-score.
ACGCCTTA was tested, and the binding signal was 0.073 E-score.
For GCATATAC, the binding signal was 0.18 E-score.
TGGTAAAA gave a binding signal of 0.337 E-score.
For AAATTTAA, the binding signal was 0.299 E-score.
With AGAGCGAA the binding signal was -0.138 E-score.
With TATGGAGA the binding signal was 0.0429 E-score.
For CTACCTAA, the binding signal was 0.174 E-score.
CAGACGGA was tested, and the binding signal was -0.1 E-score.
For GAACGACC, the binding signal was -0.143 E-score.
In the case of AATTTAGT, the binding signal is reported as 0.165 E-score.
With AATGTAGC the binding signal was 0.144 E-score.
Sequence GTTAACGA has a binding signal of 0.0428 E-score.
Work on AGTAAATC yielded a binding signal of 0.215 E-score.
ACTCTACT was tested, and the binding signal was 0.273 E-score.
AAAGTTAG was tested, and the binding signal was 0.156 E-score.
CGTATATA gave a binding signal of 0.258 E-score.
For AAAACTGG, the binding signal was 0.0097 E-score.
Sequence AGACTAGA has a binding signal of 0.199 E-score.
With CCGCCTAG the binding signal was -0.149 E-score.
In the case of ATCTGTAA, the binding signal is reported as 0.106 E-score.
Sequence CAAGGGCC has a binding signal of -0.186 E-score.
CTGTGAGA gave a binding signal of -0.127 E-score.
For GCAGTATA, the binding signal was 0.224 E-score.
Work on CTGGGAAG yielded a binding signal of -0.0965 E-score.
For AACACAAA, the binding signal was 0.135 E-score.
Work on AAGTCTAG yielded a binding signal of 0.0844 E-score.
AAGACCGG gave a binding signal of -0.0043 E-score.
For GCTAGCTA, the binding signal was 0.119 E-score.
GTGAGATA showed a binding signal of 0.0844 E-score.
AGAAACCG showed a binding signal of -0.049 E-score.
GCTATCCA showed a binding signal of 0.0235 E-score.
With TACTAGAA the binding signal was 0.348 E-score.
ATAGTTAG gave a binding signal of 0.35 E-score.
GATATTAA was tested, and the binding signal was 0.379 E-score.
For AACGGACC, the binding signal was -0.186 E-score.
Work on ATTAGGAA yielded a binding signal of -0.056 E-score.
Sequence ACATATGT has a binding signal of 0.4 E-score.
AAATACGT showed a binding signal of 0.343 E-score.
In the case of CAACCCTG, the binding signal is reported as -0.104 E-score.
Sequence ATAAACGG has a binding signal of 0.19 E-score.
AAGAGTAG showed a binding signal of 0.212 E-score.
With GACTCTCA the binding signal was -0.0851 E-score.
Work on GAAACTTC yielded a binding signal of 0.204 E-score.
In the case of AATATAGG, the binding signal is reported as 0.0639 E-score.
For AACATCTT, the binding signal was 0.0861 E-score.
AATATTAT was tested, and the binding signal was 0.21 E-score.
With CGTACTTA the binding signal was 0.23 E-score.
For ACTCGTTA, the binding signal was 0.225 E-score.
ACTAAACT showed a binding signal of 0.244 E-score.
In the case of AACTACCC, the binding signal is reported as 0.338 E-score.
Work on CTCCACTA yielded a binding signal of 0.107 E-score.
AATTATAC was tested, and the binding signal was 0.348 E-score.
In the case of CAGGAATG, the binding signal is reported as -0.083 E-score.
GTTATTTA gave a binding signal of 0.273 E-score.
For AAAACTAG, the binding signal was 0.364 E-score.
GTTTTGCA gave a binding signal of 0.0567 E-score.
For GACGTATA, the binding signal was 0.174 E-score.
In the case of ACTCACTG, the binding signal is reported as 0.00942 E-score.
ATTTAGTG was tested, and the binding signal was 0.0465 E-score.
For CCGAGTCG, the binding signal was -0.148 E-score.
AGGTAGAC showed a binding signal of 0.093 E-score.
Sequence AATGTAAC has a binding signal of 0.166 E-score.
Work on GCTAGCCA yielded a binding signal of 0.153 E-score.
In the case of ACGGCAAT, the binding signal is reported as 0.0959 E-score.
In the case of AACTGCCC, the binding signal is reported as -0.0946 E-score.
In the case of GACTAAAA, the binding signal is reported as 0.144 E-score.
AAATACTG was tested, and the binding signal was 0.283 E-score.
Work on ATCTACAT yielded a binding signal of 0.342 E-score.
AGCTACTG showed a binding signal of 0.233 E-score.
With GAATTACC the binding signal was 0.18 E-score.
With CGTAGAAA the binding signal was 0.338 E-score.
GTGTACTA gave a binding signal of 0.16 E-score.
For AAATCTAT, the binding signal was 0.4 E-score.
With ATGTATAG the binding signal was 0.264 E-score.
With TTGTACAA the binding signal was 0.342 E-score.
Sequence CGATACAC has a binding signal of 0.155 E-score.
In the case of ACGACCGT, the binding signal is reported as 0.00992 E-score.

From paper PMC6212790, “How bacterial xenogeneic silencer rok distinguishes foreign from self DNA in its resident genome”
